Compounds without any hit were thinned out: in the full panel of roughly 83,000, 20% have a hit.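 Compound tested at a single concentration for 48 hours in 96-well plates; a percent growth value below 10 was scored as active.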 Unmarked numbers belong to inactive results. Active and inactive are the calls of the source.
What follows are compounds tested on SK-MEL-28 melanoma (assay: NCI-60 one-dose screen, 48 h (100 = growth as untreated, 0 = no growth, -100 = all killed)). Details: 10 µM unless noted.
Protocol: Growth inhibition of the SK-MEL-28 human tumor cell line is measured as a screen for anti-cancer activity. Cells are grown in 96 well plates and exposed to the test compound for 48 hours. Compounds are tested at a single concentration, which is 10^-5 M for most compounds. The reported endpoint is percent growth (GI% or GIPRCNT), where numbers from 0 - 100% represent growth inhibition, and numbers from -100% - 0 represent cell death. For example, a value of 40 represents 60% growth inhibition. A value of 0 means no net growth occurred over the course of the experiment. A value of -40 indicates 40% of cells at the beginning of the experiment died by the end of the experiment. A value of -100 means all cells are dead at the end of the experiment.
NCI-60 Human Tumor Cell Lines Screen was performed using the standard one-dose NCI protocol, which is described in more detail at https://dtp.cancer.gov/discovery_development/nci-60/default.htm.
Compounds with GIPRCNT values below 10 were considered active. Activity score was based on GIPRCNT using the following formula: […]
Score is 0 for GIPRCNT values of 100 or above, 50 for GIPRCNT values of 0, and 100 for GIPRCNT values of -100.

| Structure (SMILES) | growth |
| --- | --- |
| COc1cc(NC(C)CCCNC(=O)CCC(=O)NCCCNCCCCCCCCNCCCNC(=O)CCC(=O)NCCCC(C)Nc2cc(OC)cc3cccnc23)c2ncccc2c1 (stereo not given) | 78.1% |
| c1ccc2cc(Cn3c(-c4cccc5ccccc45)[n+](Cc4ccc5ccccc5c4)c4c5ccccc5c5ccccc5c43)ccc2c1 | -61.5% (active) |
| CCN(c1ccccc1)S(=O)(=O)c1cc([N+](=O)[O-])ccc1Cl | 88.8% |
| C=CC(=O)N[C@@H](/C=C/C(=O)OCC)Cc1ccc(-c2cc(Cl)cc(Cl)c2)cc1 | 39.8% |
| O=C(Cc1ccc(/C=C/C(=O)c2ncc[nH]2)cc1)Nc1ccc(Cl)cc1 | 67.9% |
| CCN1CCN(CCNc2nccc(-c3c(-c4cccc(OC)c4)nc4occn34)n2)S1(=O)=O | 47.3% |
| COc1cc2cc(Oc3cccc(NC(=O)Nc4cc(C(F)(F)F)cc(C(F)(F)F)c4)c3)c(C)nc2cc1OC | 7.66% (active) |
| Fc1ccc2c(-c3cncn3CCc3ccccc3)c[nH]c2c1 | 98.8% |
| COc1ccc(C(C)=O)c(OC)c1 | 109% |
| COc1ccc(-c2nc3sccn3c2/C=C/C(=O)c2ccc3c(c2)OCO3)cc1 | 105% |
| Cn1ccnc1C(=O)/C=C/c1ccc(CC(=O)NC2CCCCC2)cc1 | 92.3% |
| CCNC(=O)Oc1ccc(/C(=C(\C)c2ccccc2)c2ccc(OCCN(CC)CC)cc2)cc1 | 63.3% |
| CCc1ccc(-c2cn3ccnc3c(-c3ccc4ncn(Cc5ccccc5)c4c3)n2)cc1 | 80.9% |
| CCOC(=O)C1=C(CCl)NC(=O)NC1c1ccc2c(c1)OCO2 (stereo not given) | 45.6% |
| C=C1C(=O)O[C@H]2[C@H]1CC/C(C(=O)NCCCCCNC(=O)/C1=C/CC[C@@]3(C)O[C@H]3[C@H]3OC(=O)C(=C)[C@@H]3CC1)=C\CC[C@@]1(C)O[C@@H]21 | 101% |
| O=S(=O)(NCCCNc1nccc(-c2c(-c3cccc(F)c3)nc3sccn23)n1)c1cccc2ccccc12 | 77.5% |
| COc1cc2c(cc1OC)C(=O)/C(=C/c1cc(C)c(O)c(C)c1)S2 | 65% |
| O=C(CSc1nc2ccccc2[nH]1)NCc1ccccc1 | 102% |
| O=S(=O)(NCCNc1nccc(-c2c(-c3cccc(O)c3)nc3occn23)n1)c1ccc(C(F)(F)F)cc1 | 58.3% |
| Cc1cc2cc3ccc(N(C)C)cc3nc2cc1N | -68.5% (active) |

| Structure (SMILES) | growth |
| --- | --- |
| CC(Oc1ccc(C(=O)O)cc1C(F)(F)F)c1ccc(Oc2ccccc2)cn1 (stereo not given) | 95.1% |
| NC1=NN=C(N)C1=Cc1cc2ccccc2n2nnnc12 | 116% |
| Cc1cnc(C(=O)Nc2nc3ccc(S(=O)(=O)Nc4ccc(C(C)(C)C)cc4)cc3[nH]2)cn1 | 35.8% |
| O=C1/C=C/[C@@H](O)[C@@H]2C[C@@H](O)C[C@H]2/C=C/CCC[C@H](CCc2ccc3ncccc3c2)O1 | -0.806% (active) |
| COc1ccc(C(=O)Nc2cccc(C3CCc4c(cc(OC)c(OC)c4OC)O3)c2)cc1 (stereo not given) | 61.4% |
| O=c1ccc(-c2nc(N3CCOCC3)c3ccccc3n2)c[nH]1 | 97.6% |
| COc1ccccc1/C(C)=N/NC(=O)CSc1nc2ccccc2c(=O)n1Cc1ccc(S(N)(=O)=O)cc1 | 114% |
| C=C(C)[C@@H]1CC[C@]2(C(=O)N3CCN(C)CC3)CC[C@]3(C)[C@H](CC[C@@H]4[C@@]5(C)C/C(=C/c6ccncc6)C(=O)C(C)(C)[C@@H]5CC[C@]43C)[C@@H]12 | 76.9% |
| Cc1ccc(-n2c3c(c(-c4ccccc4)c2-c2ccccc2)C2=NCCN2C=N3)cc1 | 110% |
| COc1ccc(-c2cnc3c(-c4cccc5cnccc45)cnn3c2)cc1 | 60.5% |
| COC(=O)c1ccc2c(c1)[n+](=O)c(C(C)=O)c(C(F)(F)F)n2[O-] | 27% |
| CC(=O)O[C@H]1Cc2c([nH]c3ccccc23)[C@@H](c2ccc(Cl)cc2)N1C(=O)CCNC(C)(C)C | 8.92% (active) |
| CCCCCN1C=C/C(=C\C(=O)N(C)c2ccccc2Br)c2ccccc21 | 105% |
| COc1cc2c(c(OC)c1OC)-c1ccc(NNC(=S)N(Cc3cccc(C[N+](Cc4cccc(CNC56CC7CC(CC(C7)C5)C6)c4)(Cc4cccc(CNC56CC7CC(CC(C7)C5)C6)c4)Cc4cccc(CN(C(=S)NNc5ccc6c(cc5=O)[C@@H](NC(C)=O)CCc5cc(OC)c(OC)c(OC)c5-6)C56CC7CC(CC(C7)C5)C6)c4)c3)C34CC5CC(CC(C5)C3)C4)c(=O)cc1[C@@H](NC(C)=O)CC2 (stereo not given in full) | 33.3% |
| CCN(CC)c1ccc(/C=N/NC(=O)CSc2nc3ccccc3c(=O)n2CCc2ccc(S(N)(=O)=O)cc2)c(O)c1 | 47.9% |
| CCOC(=O)[C@@H](C)C[C@H](Cc1ccccc1)NC(=O)c1csc([C@@H](C[C@H](C(C)C)N(C)C(=O)[C@@H](NC(=O)[C@H]2C[C@H](O[Si](C)(C)C(C)(C)C)CCN2C)C(C)C)OC(C)=O)n1 | 24.2% [9.25 µM] |
| Cc1ccc(S(=O)(=O)Nn2c3c(cc(-c4nc5ccccc5s4)c2=O)CCCCCC3)cc1 | 110% |
| OCc1cnccc1NCCCOc1ccccc1 | 109% |
| CCCCN1C=CCN(CCCC)C1 | 40% |
| O=C(/C=C/c1c(-c2ccc(Cl)cc2)nn(-c2ccccc2)c1C(F)(F)F)c1ccc(Cl)cc1 | 103% |
